PubChem BioAssay (Tox21)
Values without a mark were called inactive. The source made the active and inactive calls. Calls follow the shape of the dose curve; as a rule, active = well fitted activation curve with a large enough effect in the repeat runs; inconclusive = weak or mixed curves; inactive = flat fitted curve, though single readings scatter.

Biological target: KiSS-1 receptor (Homo sapiens) (UniProt Q969F8)
Experiment: Human kisspeptin (KISS1R) small molecule agonists, calcium flux assay in KISS1R-HEK293 cells (AID 1920064)
Conditions: KISS1R-HEK293, calcium flux fluorescence, agonist; series mostly up to 76.8 µM; activation: at the top concentration
Source text: National Center for Advancing Translational Sciences [NCATS]
Division of Preclinical Innovation [DPI]
U.S. Environmental Protection Agency [EPA]
National Institutes of Environmental Health Sciences [NIEHS]
National Toxicology Program [NTP]
U.S. Food and Drug Administration [FDA]
Kisspeptin and its receptor KISS1R play key roles in mammalian reproduction due to their involvement in the onset of puberty and control of the hypothalamic-pituitary-gonadal axis such as regulates GnRH release from the hypothalamus. The kisspeptin/KISS1R system also plays a direct role in peripheral organs (including the ovary, testis, uterus, and placenta) and is implicated in reproductive diseases such as miscarriage and polycystic ovary syndrome (PCOS). Abnormal KISS1R activity is associated with abnormal puberty, infertility, endometriosis, and hormone-dependent tumors. The KISS1 receptor (KISS1R, also called GPR54), a G-protein-coupled receptor (GPCR), acts (through phospholipase C) to increase intracellular inositol trisphosphate and then release intracellular calcium stores. Cell-based KISS1R-HEK293 assay is using HEK293 cells that have been genetically engineered to express the human KISS1R, which activity can be measured by calcium signaling. A compound/drug can activate (agonist) KISS1R that can be monitored by levels of intracellular calcium.
KISS1R-HEK293 cells developed by Codex Corp contain human KISS1R gene, which was stably integrated into HEK 293 cells. The compound activation can be detected by fluorescence intensity via calcium flux assay. This cell line has been used to screen the Tox21 10K compound library to identify agonists of KISS1R.
KISS1R-Hek293 cells were dispensed at 1500 cells/4uL/well in 1536-well black wall/clear bottom plates using a multidrop dispenser. After the assay plates were incubated at a 37 C/5% CO2 incubator for 18 hours, 4 microL of Calcium Dye Solution was added to each well. The plates were incubated at 37 C for 1 hour. And then 23 nL of compounds dissolved in DMSO, positive controls, or DMSO only was transferred to the assay plate by a pin tool station. The fluorescence intensity in the plates was measured using FDSS 7000EX kinetic plate reader with a filter set of Ex/Em=480/540 for 3 min at 1 sec intervals. Each test compound was measured at 15 concentrations and in triplicates.
% is scaled to controls: 0 for no effect and ±100 for the full control effect.

Sequence of KiSS-1 receptor (Homo sapiens) (Q969F8 whole entry, looked up): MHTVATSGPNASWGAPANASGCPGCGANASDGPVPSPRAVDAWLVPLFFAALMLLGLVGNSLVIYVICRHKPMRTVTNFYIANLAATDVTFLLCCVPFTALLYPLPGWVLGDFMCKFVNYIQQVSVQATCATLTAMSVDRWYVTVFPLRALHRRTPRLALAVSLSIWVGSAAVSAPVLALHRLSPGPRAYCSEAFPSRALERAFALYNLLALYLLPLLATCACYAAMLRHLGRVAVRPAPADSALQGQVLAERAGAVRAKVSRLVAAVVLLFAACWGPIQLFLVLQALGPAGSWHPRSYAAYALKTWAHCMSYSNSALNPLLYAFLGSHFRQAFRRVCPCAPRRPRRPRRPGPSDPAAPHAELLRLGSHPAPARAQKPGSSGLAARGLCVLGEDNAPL

| Compound | activation | Potency |
| --- | --- | --- |
| CC(C)(C)CC(C)(C)N | -0.969% | – |
| CN(C)c1ccc(C=O)cc1 | 0.0727% | – |
| c1cc(N(CC2CO2)CC2CO2)ccc1OCC1CO1 (stereo not given) | – | inactive |
| CNC1CCCN(c2c(F)cc3c(=O)c(C(=O)O)cn(C4CC4)c3c2OC)C1 (stereo not given) | -0.0499% [at 35.3 µM] | – |
| CCc1oc2ccccc2c1C(=O)c1cc(I)c(O)c(I)c1 | 0.157% [at 35.3 µM] | – |
| COCCCOCCCOC | -2.64% | – |
| COc1cc(C=C2CCC/C(=C\c3ccc(O)c(OC)c3)C2=O)ccc1O | 0.387% [at 35.3 µM] | – |
| CN(C)CCOC(c1ccccc1)c1ccccc1 | – | inactive |
| COC(=O)[C@@H](N)Cc1ccc(O)c(O)c1 | -0.716% [at 35.3 µM] | – |
| O=C(Nc1cccc([N+](=O)[O-])c1)c1cc2ccccc2cc1O | 1.54% | – |
| N=C1N=C(N)c2cc3ccccc3cc21 | -1.27% | – |
| C[Si](Cl)(c1ccccc1)c1ccccc1 | 1.66% | – |
| O=C1c2ccccc2C(=O)c2c1ccc(O)c2O | -0.867% [at 35.3 µM] | – |
| Cc1c(N)c(=O)n(-c2ccccc2)n1C | -1.01% [at 35.3 µM] | – |
| CC(C)(O)c1ccc(C(C)(C)O)cc1 | -0.311% | – |
| CN(C)c1ccc(N=Nc2ccccc2C(=O)O)cc1 | -0.803% | – |
| C=C1CC[C@H]2C[C@@H]1C2(C)C | -0.0775% | – |
| COC(=O)/C=C(\C)CCC=C(C)C | 0.466% | – |
| O=C(Nc1ccc(Cl)c(Cl)c1)c1cc(Cl)cc(Cl)c1O | 2.68% | – |
| CN(C)[C@@H]1C(=O)C(C(N)=O)=C(O)[C@@]2(O)C(=O)C3=C(O)c4c(O)ccc(Cl)c4[C@@H](O)[C@H]3C[C@@H]12 | 1.61% [at 35.3 µM] | – |

| Compound | activation | Potency |
| --- | --- | --- |
| CCCCCCCCCCCCN1CCCCCC1=O | -0.803% | – |
| O=C(Cl)c1c(Cl)cccc1Cl | 1.67% | – |
| CC1=Nc2ccc3ccccc3c2C1(C)C | -1.27% | – |
| C=CC(=O)[O-].C=CC(=O)[O-].[Zn+2] | 1.64% | – |
| CC(C)(C)CC(C)(C)c1ccc(OCCO)cc1 | -0.413% | – |
| c1cc(CCCc2ccncc2)ccn1 | 0.258% | – |
| Cc1ccccc1S | -2.58% [at 35.3 µM] | – |
| Cc1c(C(=O)O)c(O)cc2c1C(=O)c1c(O)c([C@@H]3O[C@H](CO)[C@@H](O)[C@H](O)[C@H]3O)c(O)c(O)c1C2=O | – | inactive |
| C[C@H]1C[C@H]2[C@@H]3CCC4=CC(=O)C=C[C@]4(C)[C@@]3(Cl)[C@@H](O)C[C@]2(C)[C@@]1(O)C(=O)CO | 3.11% [at 35.3 µM] | – |
| C=CC(=O)OCCn1c(=O)n(CCOC(=O)C=C)c(=O)n(CCOC(=O)C=C)c1=O | 2.11% | – |
| CN1[C@@H]2CC(OC(=O)[C@H](CO)c3ccccc3)C[C@H]1[C@@H]1O[C@@H]12 (stereo not given in full) | – | inactive |
| C[C@@H]1C[C@H]2O[C@@]3(O[C@@H]2C(C)(C)O)[C@H](O)[C@@]2(C)[C@@H]4CC[C@H]5C(C)(C)[C@@H](O[C@@H]6OC[C@@H](O)[C@H](O)[C@H]6O)CC[C@@]56C[C@@]46CC[C@]2(C)[C@@H]13 | 1.63% [at 35.3 µM] | – |
| C[C@H]1O[C@@H](O[C@H]2[C@@H](O)C[C@H](O[C@H]3[C@@H](O)C[C@H](O[C@H]4CC[C@@]5(C)[C@H](CC[C@@H]6[C@@H]5C[C@@H](O)[C@]5(C)[C@@H](C7=CC(=O)OC7)CC[C@]65O)C4)O[C@@H]3C)O[C@@H]2C)C[C@H](O)[C@@H]1O | – | inactive |
| Cc1nc2sccn2c(=O)c1CCN1CCC(=C(c2ccc(F)cc2)c2ccc(F)cc2)CC1 | 3.87% [at 35.3 µM] | – |
| Cc1c(O)cccc1O | 0.214% | – |
| O=C1CCc2cc(OCCCCc3nnnn3C3CCCCC3)ccc2N1 | -1.84% [at 35.3 µM] | – |
| COc1cc(S(=O)(=O)Nc2ccccc2)c(OC)cc1N | 1.31% | – |
| CCCC(=O)OCCC(C)CCC=C(C)C (stereo not given) | 0.749% | – |
| O=C(c1ccccc1)c1cc(Cl)ccc1O | 1.34% | – |
| CC1=C(CC(=O)O)c2cc(F)ccc2/C1=C\c1ccc(S(C)(=O)=O)cc1 | -0.418% [at 35.3 µM] | – |
